± gives the standard deviation.
Columns and labels:
Conditions in all cases: modulator concentration 10 µM
[1] = test system: RAW-Dual (murine macrophage reporter line); assay: NF-kB reporter (SEAP) activity fold change vs agonist alone; higher = enhanced NF-kB activity
In short: (§1)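 RAW-Dual murine macrophage reporter cells were seeded at 50 000 per well in 384-well plates and pre-incubated 1 hour at 37 °C with compound pin-transferred to 10 μM final. After 1 hour, a PRR agonist was added and cells incubated overnight. Supernatant NF-κB (SEAP, QUANTI-Blue, 620 nm absorbance) and IRF (Lucia luciferase, QUANTI-Luc, luminescence) signals were divided by the mean agonist-only control on the same plate to give fold change. Two replicate plates were averaged, with errors by propagation.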

[2] = test system: RAW-Dual (murine macrophage reporter line); assay: IRF reporter (Lucia luciferase) activity fold change vs agonist alone; higher = enhanced IRF activity
In short: as §1

[3] = test system: RAW-Dual (murine macrophage reporter line); assay: viability score (confluency relative to resting cells, overnight) (fraction); higher = more viable, active = viable (0.7 or more)
In short: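 RAW-Dual macrophages in 384-well plates were incubated overnight with compound, final concentration 10 μM. Confluency images from IncuCyte were processed in IncuCyte software into two masks covering all imaged wells. The viability score is each well's confluency relative to resting cells, and a compound met the cutoff when both masks exceeded 70% of resting cells.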

[4] = agonist: CpG ODN 1826 0.5 ug/mL

**Q.** What does the source list for `CN1C(=O)NC(=O)C(=Cc2cc(Br)cc(Cl)c2O)C1=O`?
**A.** NF-kB reporter [1, 4]: 0.19 ± 0.019; NF-kB reporter ([1]; agonist: LPS 0.1 ug/mL): 0.505 ± 0.026; NF-kB reporter ([1]; agonist: MPLA […]): 1.32 ± 0.63; IRF reporter ([2]; agonist: 3'3'-cGAMP 10 ug/mL): 0.537 ± 0.042; IRF reporter ([2]; agonist: LPS 0.1 ug/mL): 1.11 ± 0.078; IRF reporter ([2]; agonist: MPLA […]): 0.942 ± 0.079; viability score [3]: 1.01 (active)

**Q.** Which results are given for `Cc1cc(OC(=O)C2CCCCC2)c2c3c(c(=O)oc2c1)CCC3`?
**A.** NF-kB reporter [1, 4]: 0.947 ± 0.094; NF-kB reporter ([1]; agonist: LPS 0.1 ug/mL): 1.01 ± 0.063; NF-kB reporter ([1]; agonist: MPLA […]): 0.968 ± 0.058; IRF reporter ([2]; agonist: 3'3'-cGAMP 10 ug/mL): 0.948 ± 0.042; IRF reporter ([2]; agonist: LPS 0.1 ug/mL): 1.29 ± 0.13; IRF reporter ([2]; agonist: MPLA […]): 1.13 ± 0.07; viability score [3]: 1.01 (active)

**Q.** Which NF-kB reporter [1, 4] does the source give for `C1=C(c2c[nH]c3ccccc23)CCNC1` here?
**A.** 0.448 ± 0.025

**Q.** And the NF-kB reporter ([1]; agonist: LPS 0.1 ug/mL)?
**A.** 1.03 ± 0.069

**Q.** What about the NF-kB reporter ([1]; agonist: MPLA […]) of the same compound?
**A.** 0.915 ± 0.079

**Q.** And the IRF reporter ([2]; agonist: 3'3'-cGAMP 10 ug/mL)?
**A.** 0.496 ± 0.016

**Q.** What about the IRF reporter ([2]; agonist: LPS 0.1 ug/mL) of the same compound?
**A.** 1.15 ± 0.077

**Q.** And the IRF reporter ([2]; agonist: MPLA […])?
**A.** 0.898 ± 0.087

**Q.** And the viability score [3]?
**A.** 0.989 (active)

**Q.** Which NF-kB reporter [1, 4] does the source give for `COc1ccccc1N1C(=O)C(=Cc2ccc(C)s2)C(=O)NC1=S` here?
**A.** 1.07 ± 0.11

**Q.** And the NF-kB reporter ([1]; agonist: LPS 0.1 ug/mL)?
**A.** 1.08 ± 0.093

**Q.** And the NF-kB reporter ([1]; agonist: MPLA […])?
**A.** 0.973 ± 0.084

**Q.** And the IRF reporter ([2]; agonist: 3'3'-cGAMP 10 ug/mL)?
**A.** 0.953 ± 0.049

**Q.** And the IRF reporter ([2]; agonist: LPS 0.1 ug/mL)?
**A.** 1.8 ± 0.28

**Q.** What about the IRF reporter ([2]; agonist: MPLA […]) of the same compound?
**A.** 1.39 ± 0.14

**Q.** What about the viability score [3] of the same compound?
**A.** 0.992 (active)

**Q.** `CCCCCn1c(=O)c(C(=O)NCc2cccnc2)c(O)c2ccccc21` was tested. Which NF-kB reporter [1, 4] did it give?
**A.** 1.13 ± 0.086

**Q.** What about the NF-kB reporter ([1]; agonist: LPS 0.1 ug/mL) of the same compound?
**A.** 1.25 ± 0.085

**Q.** What about the NF-kB reporter ([1]; agonist: MPLA […]) of the same compound?
**A.** 0.997 ± 0.062

**Q.** What about the IRF reporter ([2]; agonist: 3'3'-cGAMP 10 ug/mL) of the same compound?
**A.** 1.02 ± 0.04

**Q.** What about the IRF reporter ([2]; agonist: LPS 0.1 ug/mL) of the same compound?
**A.** 1.31 ± 0.087

**Q.** And the IRF reporter ([2]; agonist: MPLA […])?
**A.** 1.34 ± 0.12

**Q.** What about the viability score [3] of the same compound?
**A.** 0.989 (active)

**Q.** What does the source list for `CCOC(=O)c1ccccc1-c1ccc(C=C2C(=O)NC(=O)N(c3ccc(C)cc3)C2=O)o1`?
**A.** NF-kB reporter [1, 4]: 0.912 ± 0.071; NF-kB reporter ([1]; agonist: LPS 0.1 ug/mL): 0.931 ± 0.058; NF-kB reporter ([1]; agonist: MPLA […]): 0.971 ± 0.087; IRF reporter ([2]; agonist: 3'3'-cGAMP 10 ug/mL): 0.999 ± 0.061; IRF reporter ([2]; agonist: LPS 0.1 ug/mL): 1.4 ± 0.081; IRF reporter ([2]; agonist: MPLA […]): 1.7 ± 0.14; viability score [3]: 0.951 (active)

**Q.** What does the source list for `CN1CC(CNC(=O)OCc2ccccc2)CC2c3cccc4c3c(cn4C)CC21` (centres undefined)?
**A.** NF-kB reporter [1, 4]: 1.02 ± 0.065; NF-kB reporter ([1]; agonist: LPS 0.1 ug/mL): 0.966 ± 0.11; NF-kB reporter ([1]; agonist: MPLA […]): 0.963 ± 0.08; IRF reporter ([2]; agonist: 3'3'-cGAMP 10 ug/mL): 0.986 ± 0.034; IRF reporter ([2]; agonist: LPS 0.1 ug/mL): 1.43 ± 0.14; IRF reporter ([2]; agonist: MPLA […]): 1.2 ± 0.18; viability score [3]: 0.997 (active)

Reference: the supplement of paper PMC10646978
